Rows were chosen to be rich in hits. Some 4.6% of all compounds tested hit in one or more screens of this group.
hgDAF-12 ag: agonists of H. glycines DAF-12 nuclear receptor; HEK293 GAL4-hgDAF12 UAS-luciferase reporter, agonist luminescence; normalized to butyrate control; activation, % at 6.8 µM; 370,000 tested, 1.8% active;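 active = activation above a cutoff set at the mean of all screened compounds plus 3 SD, cut at about 10% in these data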;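 note: 0% = DMSO wells and 100% = sodium butyrate wells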
Wee1 degr inh: human Wee1 degradation inhibition, primary screen; P30291; HeLa Luc-Wee1K328M stability, luciferase luminescence; 100% = proteasome inhibitor MG132 effect; reporter increase, % at 5 µM; 220,000 tested, 1.2% active;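 active = activation above the mean of all tested compounds plus 3 SD, set per screening run, cut at about 8.8% in these data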;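 note: cells exposed to compound for 20 h before luminescence read; 0% = DMSO alone and 100% = MG132 at 30 µM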
hcDAF-12 act: activates DAF-12 receptor from parasite H. contortus | HEK293 hcDAF-12 lit1-tk-luc reporter, luminescence; 0% DMSO, 100% Δ7-dafachronic acid | activation, % at 6.8 µM | 370,000 tested, 1.4% active;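 active = activation above the mean of all tested compounds plus 3 SD, cut at about 5.5% in these data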;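 note: 100% = response to 3 µM Δ7-dafachronic acid high control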
ssDAF-12 act: activators of S. stercoralis DAF-12 nuclear receptor; HEK293 ssDAF-12/GRIP1 lit1-tk-luc reporter, luminescence; % of 3 µM dafachronic acid response; activation, % at 6.8 µM; 370,000 tested, 1% active; AID 652126;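 active = activation above the mean over all tested compounds plus 3 SD, cut at about 0.9% in these data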;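 note: 0% = DMSO-only wells and 100% = 3 µM delta7-dafachronic acid wells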
DAX1 inh-1: NR0B1 (DAX1) inhibition; inhibition, % at 6.75 µM; P51843; AID 504766; 340,000 tested, 0.99% active; HEK293 Gal4-DAX1 luciferase reporter, luminescence;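 active = inhibition above the mean over all tested compounds plus 3 SD, cut at about 4.2% in these data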;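 note: 0% = DAX1-transfected cells with DMSO and 100% = empty-vector control cells with DMSO; inhibition shows as a rise in luminescence from relieved DAX1 repression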
Target sequence (P51843 207-470 limits assumed): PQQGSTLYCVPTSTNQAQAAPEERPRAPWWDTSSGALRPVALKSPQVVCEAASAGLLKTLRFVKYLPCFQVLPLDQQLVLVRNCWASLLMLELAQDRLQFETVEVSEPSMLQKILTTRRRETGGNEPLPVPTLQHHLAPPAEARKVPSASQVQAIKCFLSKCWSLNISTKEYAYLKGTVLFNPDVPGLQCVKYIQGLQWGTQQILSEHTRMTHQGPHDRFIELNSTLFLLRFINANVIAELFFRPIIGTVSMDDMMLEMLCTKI
DAX1 inh-2: inhibitors of DAX1 repression of SF-1 activated StAR promoter; HEK293T StAR-luciferase reporter, SF-1/DAX-1 repression relief; inhibition, % at 6.8 µM; 370,000 tested, 1.1% active; AID 652010;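 active = inhibition above the mean over all tested compounds plus 3 SD, cut at about 3.6% in these data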;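 note: 0% = DAX-1 cells with DMSO and 100% = cells lacking DAX-1 with DMSO; higher inhibition means more luminescence from relief of DAX-1 repression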
DAX1 inh confirm: NR0B1 (human) inhibition, confirmation. AID 652134. HEK293T StAR-promoter luciferase reporter, SF-1/DAX-1 repression. 2,400 tested, 87% active. shares compounds with DAX1 inh-2. inhibition, % at 6.8 µM;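 active = inhibition above the average of every tested compound plus 3 SD, cut at about 3.8% in these data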;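 note: 0% = DAX-1 cells with DMSO and 100% = no DAX-1 control cells with DMSO; active compounds raise luminescence by relieving repression of the StAR reporter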
SF1 AF2mut Luc: nonselective inhibitor or artifact in SF-1 mutant DAX1 counter-screen; shares compounds with DAX1 inh-2; HEK293 StAR-luciferase, SF-1 AF2 mutant, luminescence; inhibition, % at 6.8 µM; 2,400 tested, 78% active; AID 652136;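 active = inhibition above the mean of all tested compounds plus 3 SD, cut at about 3% in these data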;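 note: 0% = DAX-1 transfected cells with DMSO and 100% = cells without DAX-1 with DMSO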
LXRb hcDAF ctr: activates human LXR-beta, counter-screen for hcDAF-12 agonists; shares compounds with hcDAF-12 act; HEK293 Gal4-LXR tk-luc reporter, luminescence, 24 h; normalized: DMSO 0%, positive control 100%; 3,400 tested, under 10 active; activation, % at 6.8 µM;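 active = mean percent activation of the reporter above a cutoff set as the average over tested compounds plus their standard deviation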
Target sequence (P55055 whole entry, looked up, the tested form may be a part): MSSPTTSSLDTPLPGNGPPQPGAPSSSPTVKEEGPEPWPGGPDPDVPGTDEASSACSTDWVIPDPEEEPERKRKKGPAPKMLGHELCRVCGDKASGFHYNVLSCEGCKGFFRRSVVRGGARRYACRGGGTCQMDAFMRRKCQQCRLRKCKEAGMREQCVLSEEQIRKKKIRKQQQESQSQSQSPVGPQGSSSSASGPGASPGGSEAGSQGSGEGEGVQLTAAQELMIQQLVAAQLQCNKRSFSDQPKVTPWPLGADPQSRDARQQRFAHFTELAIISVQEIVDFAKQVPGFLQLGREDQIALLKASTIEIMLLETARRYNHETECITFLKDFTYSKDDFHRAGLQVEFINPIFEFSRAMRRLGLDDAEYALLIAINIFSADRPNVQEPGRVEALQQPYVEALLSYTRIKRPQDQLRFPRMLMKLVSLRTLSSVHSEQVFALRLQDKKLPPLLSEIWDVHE
hcDAF12 ag: hcDAF-12 agonism, confirmation assay. shares compounds with hcDAF-12 act. HEK293 hcDAF-12 lit1-tk-luc reporter, luminescence; % of Δ7-dafachronic acid response. activation, % at 6.8 µM. 3,400 tested, 61% active. AID 743032;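 active = mean activation across triplicate tests above the threshold derived from the earlier primary screen, cut at about 5.5% in these data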;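 note: 0% = DMSO only wells and 100% = 3 µM Δ7-dafachronic acid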
hgDAF12 conf: hgDAF-12 agonism, confirmation assay; activation, % at 6.8 µM; shares compounds with hgDAF-12 ag; 3,300 tested, 80% active; HEK293 GAL4-hgDAF12 luciferase reporter, agonist mode; percent of butyrate response; AID 743050;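 active = mean activation over triplicate wells above the hit cutoff derived from the earlier primary screen, cut at about 11% in these data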;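 note: 0% = DMSO low control and 100% = 2 mM sodium butyrate high control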
LXR ag 2: counter-screen for DAF-12 agonists: agonists of human LXR-beta; activation, % at 6.8 µM; shares compounds with hgDAF-12 ag; HEK293 Gal4-LXR luciferase reporter, 24 h; 3,300 tested, under 10 active;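 active = mean activation of the triplicate above a set limit carried over from the primary screen, none filed active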
The depositor's hits bear a star; . = no result given.

SMILES	hgDAF-12 ag	Wee1 degr inh	hcDAF-12 act	ssDAF-12 act	DAX1 inh-1	DAX1 inh-2	DAX1 inh confirm	SF1 AF2mut Luc	hgDAF12 conf	LXR ag 2	others
COc1ccc(C(NC(=O)C2CCN(CCOc3ccc(Cl)cc3Cl)CC2)c2ccccn2)cc1 (configuration not stated)	-1.7	.	-0.3	-0.5	.	0.4	.	.	.	.
Cc1ccc2nc(NC(=O)c3ccc4ncsc4c3)sc2c1	15.3*	1.2	3.9	0.1	0.3	6.2*	11.3*	7.1*	13.5*	0.6
CCOc1ccc2oc(C(=O)Nc3cc(C)ccn3)c(C)c2c1	13.6*	.	2.7	0.0	2.5	13.1*	11.0*	5.0*	17.2*	0.9
O=C(CSc1nnc(-c2ccncc2)o1)Nc1ccc(F)c(F)c1	3.7	.	0.1	-0.7	1.0	-1.2	.	.	.	.
Cc1ccccc1Nc1nc(N)c2ccccc2n1	19.4*	1.3	7.1*	0.5	0.9	5.3*	12.5*	5.6*	17.2*	0.9	LXRb hcDAF ctr=1.2;hcDAF12 ag=5.3
O=C(Nc1cc(Br)ccc1O)c1cc(-c2ccccc2)on1	1.0	.	3.5	-0.5	1.9	0.5	.	.	.	.
COc1ccc(NC(=O)N2CCc3ccccc32)cc1	16.0*	1.0	9.1*	1.0*	-1.0	5.1*	15.2*	5.8*	17.7*	1.0	LXRb hcDAF ctr=1.5;hcDAF12 ag=7.4*
C=CCNc1nc(-c2ccc3c(c2)OCCO3)cs1	20.4*	.	6.7*	1.1*	1.7	14.2*	16.1*	7.4*	17.6*	0.8	LXRb hcDAF ctr=1.6;hcDAF12 ag=7.5*
CN(C(=O)CC1C(=O)NCCN1Cc1c(F)cccc1Cl)C1CCOCC1 (configuration not stated)	-1.4	.	-0.4	-1.0	-0.8	-0.2	.	.	.	.
O=C(Nc1n[nH]c(=S)s1)c1ccc2ccccc2c1	13.8*	.	3.5	0.4	1.3	16.1*	13.2*	6.3*	13.3*	0.6
CCOC(=O)/C=C/[C@H]1CCc2cccc(C)c2O1	-0.4	.	-0.2	-0.8	-0.6	-0.1	.	.	.	.
O=C(NC(=S)Nc1ccc2c(c1)OCCO2)c1ccccc1F	18.7*	1.7	4.5	0.6	2.2	7.6*	12.2*	7.0*	18.3*	0.6
CCc1nc2c(OCc3cccc(Cl)c3)cccn2c1N(C)C(=O)CC(C)C	-5.7	.	-1.9	-2.4	.	-1.7	.	.	.	.
CCOc1ccc(-c2ccc(SCC)nn2)cc1	23.6*	9.0*	5.3	0.0	-0.5	7.9*	13.6*	6.7*	19.0*	0.9
O=c1oc(C2(O)CCCCC2)cc2ccc(/C=C/c3ccc(F)cc3)cc12	4.8	.	-1.0	-1.4	-2.1	-0.4	.	.	.	.
Cc1occc1-c1nnc(SC(C)C(=O)Nc2ccccc2F)o1 (configuration not stated)	14.6*	.	4.0	0.0	0.0	10.4*	9.5*	7.1*	13.7*	0.5
Cc1ccnc(NC(=O)c2oc3ccccc3c2C)c1	22.1*	.	19.9*	3.0*	-0.1	10.5*	9.2*	3.7*	19.6*	1.4	LXRb hcDAF ctr=1.7;hcDAF12 ag=15.1*
CCN1CCN(CCNC(=O)c2ccc(/C=C3\Sc4ccccc4N(Cc4ccccc4F)C3=O)cc2)CC1	-0.6	-3.1	-0.4	-1.3	0.4	-0.1	.	.	.	.
C/C(=N/NC(=O)c1ccoc1C)c1cccc(NC(=O)C2CC2)c1	15.6*	3.1	7.3*	1.0*	0.7	6.1*	1.2	0.3	0.1	0.0	LXRb hcDAF ctr=-0.2;hcDAF12 ag=0.2
O=C(Nc1ccc(-c2cnco2)cc1)c1ccc(F)cc1F	9.6	3.1	0.0	-1.3	3.3	0.5	.	.	.	.
O=C(Nc1ccc2c(c1)CCC2)Nc1ccccc1F	16.3*	.	8.6*	0.6	0.3	16.2*	13.1*	8.5*	21.8*	1.2	LXRb hcDAF ctr=1.9;hcDAF12 ag=8.6*
Cc1cccc(C)c1NC(=O)CN(C)CC(=O)c1c(N)n(Cc2ccccc2)c(=O)n(C)c1=O	-0.6	.	1.2	-1.4	-0.6	0.7	.	.	.	.
COc1cc(/C=N/NC(N)=S)ccc1OCC(=O)N1CCOCC1	-0.3	2.2	-1.6	-1.1	-1.0	-0.1	.	.	.	.
Cc1ccc(OCC(=O)N2CCc3ccccc32)cc1	21.8*	-1.8	10.6*	1.6*	2.7	5.1*	15.1*	9.1*	13.0*	0.8	LXRb hcDAF ctr=1.1;hcDAF12 ag=5.7*
CCCCCC(=O)N1C[C@H](n2cc(C3CC3)nn2)[C@@H](O)C[C@@H]1c1ccc(Cl)cc1	-1.0	.	-2.2	-1.3	-0.2	0.7	.	.	.	.
SMILES	hgDAF-12 ag	Wee1 degr inh	hcDAF-12 act	ssDAF-12 act	DAX1 inh-1	DAX1 inh-2	DAX1 inh confirm	SF1 AF2mut Luc	hgDAF12 conf	LXR ag 2	others
O=C(O)CC1Cc2ccccc2C1C(=O)O (configuration not stated)	4.1	.	2.3	-0.7	-0.8	-0.7	.	.	.	.
O=C(NC1=NCCS1)c1sc2ccccc2c1Cl	20.8*	5.1	11.3*	1.1*	1.5	4.7*	11.9*	7.4*	15.2*	0.7	LXRb hcDAF ctr=1.3;hcDAF12 ag=9.7*
Cc1csc(NC(=O)c2oc3ccccc3c2C)n1	18.6*	.	18.3*	2.1*	1.7	13.7*	13.4*	8.0*	17.1*	1.5	LXRb hcDAF ctr=2.1;hcDAF12 ag=18.1*
COc1ccc(C(=O)Nc2nc3ccccc3[nH]2)cc1OC	7.3	1.4	1.7	-0.6	-0.1	2.0	.	.	.	.
O=C(NN1C(=O)C2C3C=CC([C@H]4CC34)[C@@H]2C1=O)c1ccc(Br)cc1 (some centres not stated)	1.3	0.9	-0.3	-0.9	-0.8	0.2	.	.	.	.
COc1cccc(/C=N/Nc2ncccc2[N+](=O)[O-])c1OC	3.0	-1.0	2.3	-0.9	-7.3	1.7	.	.	.	.
CCCCNC(=O)Nc1nc2ccccc2s1	14.6*	7.2	2.8	0.1	8.8*	5.5*	10.5*	4.8*	14.7*	0.7
CCOC(=O)c1sc2nc3c(cc2c1N)COC(C)(CC)C3 (configuration not stated)	13.6*	7.4	9.3*	0.4	1.6	4.8*	13.6*	6.0*	18.4*	0.9	LXRb hcDAF ctr=1.6;hcDAF12 ag=6.1*
